# PLK1 PBD inh: qHTS for Inhibitors of PLK1-PDB (polo-like kinase 1 - polo-box domain): Primary Screen; Serine/threonine-protein kinase PLK1 (Homo sapiens), P53350; hit rate 2.8% among 360,000; Plk1 PBD binding of FITC phosphopeptide, fluorescence polarization; Potency, µM, for the others: max response, negative = inhibition, most hits filed as inhibitors; further: potency means the concentration at half of the fitted maximal effect; series mostly up to about 57 µM; on the % scale 0 is the no-effect control and ±100 the full control effect; nearly all actives have a fitted effect of over 65% in size
# FEN1 inhibitor: qHTS Assay for the Inhibitors of Human Flap endonuclease 1 (FEN1) | Potency, µM (series often up to 114 µM), for inactives: top-dose activity change, negative = inhibition, usual class: inhibitors | hit rate 0.35% among 390,000 | Recombinant FEN1 flap cleavage, fluorescence, 15 min | AID 588795, 2011; further: potency means the concentration at half of the fitted maximal effect; on the % scale 0 is the no-effect control and ±100 the full control effect; nearly all actives have a fitted effect of over 65% in size
# Target sequence (P39748 whole entry, looked up): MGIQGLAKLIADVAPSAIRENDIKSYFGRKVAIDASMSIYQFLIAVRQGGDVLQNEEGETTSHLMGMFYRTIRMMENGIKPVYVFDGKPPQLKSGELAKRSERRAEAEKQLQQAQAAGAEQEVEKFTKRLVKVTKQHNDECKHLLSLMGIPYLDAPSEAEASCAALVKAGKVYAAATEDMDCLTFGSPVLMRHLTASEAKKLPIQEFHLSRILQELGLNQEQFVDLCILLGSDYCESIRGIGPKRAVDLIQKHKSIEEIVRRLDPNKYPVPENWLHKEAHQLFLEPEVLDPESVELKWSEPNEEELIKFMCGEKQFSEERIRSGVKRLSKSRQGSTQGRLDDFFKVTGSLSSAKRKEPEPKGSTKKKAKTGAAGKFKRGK
#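 Quantitative HTS format: each compound was titrated, incubated with 10 nM nuclease for 15 min at room temperature, then challenged with flap substrate at 50 nM final. Signal change over 15 min gave concentration–effect curves.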
# PI5P4K alpha inh: qHTS for Inhibitors of phosphatidylinositol 5-phosphate 4-kinase (PI5P4K); PI5P4Kalpha enzyme, ADP-Glo luminescence, 60 min; active compounds read low; max response, %; hit rate 1.2% among 330,000; AID 652105, 2013; active means max response of -50% or lower; inconclusive means between -30% and -50%; inactive means -30% or higher; further: value at the top dose of about 77 µM; on the % scale 0 is the no-effect control and ±100 the full control effect
# Target sequence (P48426 whole entry, looked up): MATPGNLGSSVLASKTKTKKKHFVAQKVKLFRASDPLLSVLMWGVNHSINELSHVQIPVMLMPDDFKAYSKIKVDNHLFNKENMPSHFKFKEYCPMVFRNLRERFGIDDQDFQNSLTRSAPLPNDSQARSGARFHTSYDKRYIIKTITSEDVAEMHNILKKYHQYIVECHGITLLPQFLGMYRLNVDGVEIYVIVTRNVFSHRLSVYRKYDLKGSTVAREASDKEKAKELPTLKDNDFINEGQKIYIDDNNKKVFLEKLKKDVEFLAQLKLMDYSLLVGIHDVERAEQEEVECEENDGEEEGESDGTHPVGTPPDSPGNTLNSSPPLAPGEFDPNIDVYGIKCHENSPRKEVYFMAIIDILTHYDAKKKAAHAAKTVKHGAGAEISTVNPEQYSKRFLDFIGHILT
#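 PI5P4Kalpha ADP-Glo assay; 5 microM ATP final; 60 min RT reaction; HEPES pH 7.4/EGTA/CHAPS, 5% DMSO; controls lacking substrate or enzyme; luminescent end-point.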
# VDR inhibitor: Inhibitors of the vitamin D receptor (VDR): qHTS. VDR-SRC2-3 peptide fluorescence polarization, 2 h. Potency, µM, for the others: max response, negative = inhibition, most hits filed as inhibitors. hit rate 0.93% among 400,000. AID 504847, 2011; further: potency means the concentration at half of the fitted maximal effect; on the % scale 0 is the no-effect control and ±100 the full control effect
#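 Fluorescence polarization assay measuring small-molecule disruption of VDR binding to the coregulator peptide SRC2-3. Compounds were pin-transferred (23 nl) into the reagent mix and incubated 2 h at room temperature before reading.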
# TCR activator: Activators of T cell receptors: qHTS campaign; primary human leukocytes, anti-CD3, IL-2 HTRF, 48 h; AID 504894, 2011; 330,000 tested, under 10 active; Potency, µM (doses to about 9.22 µM), without a hit: at the highest dose activation of IL-2 secretion, most hits filed as activators; further: % of control where 0% means no effect
#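 48 hr co-incubation of compounds, a-CD3 beads and primary human leukocytes; IL-2 quantified homogeneously by HTRF with anti-IL-2 K and d2 conjugates.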
# WRN inhibitor: qHTS for Inhibitors of WRN Helicase | Bifunctional 3'-5' exonuclease/ATP-dependent helicase WRN (Homo sapiens), Q14191 | WRN helicase unwinding, fluorescent forked duplex, kinetic | Potency, µM (series often up to 114 µM), for inactives: top-dose activity change, negative = inhibition, hits mostly inhibitors | hit rate 0.46% among 360,000; further: potency means the concentration at half of the fitted maximal effect; on the % scale 0 is the no-effect control and ±100 the full control effect; nearly all actives have a fitted effect of over 55% in size
#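 WRN at 20 nM final was preincubated with compound for 15 min at room temperature; reaction started with 100 nM forked duplex oligonucleotide carrying fluorophore and quencher plus 2 mM ATP (final). Unwinding followed kinetically by red fluorescence (ex 525/em 598 nm).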
# * = called active by the depositor; ? = inconclusive; . = no result shown; ! = not active in a repeat; [ ] = another dose, or the depositor's remark. This is a sample that favours compounds with a hit; in the whole collection about 3.7% have one here. Unless noted, the call rests on the fitted dose curve; in most records, active means well fitted curve in the direction sought with a large enough effect; inconclusive means small, poorly fitted or top-dose-only effect, or another doubt; inactive means no such curve, though single readings can be large; an effect the other way counts as inactive or inconclusive.
SMILES,PLK1 PBD inh,FEN1 inhibitor,PI5P4K alpha inh,VDR inhibitor,TCR activator,WRN inhibitor
O=C(CCl)NC1CCCc2ccccc21 (configuration not stated),26.7µM*,-4.6%,?,3.4%,0.0%,11.2%
O=C(O)c1ccc2[nH]c3c(c2c1)CSCC3,?,7.1%,-8.7,44.7µM*,-1.5%,-25.2%
CC(Sc1nnc2c(n1)C1(C)CCC2C1(C)C)C(=O)Nc1ccccc1 (configuration not stated),2.3%,-10.1%,0.3,-5.4%,-2.5%,-7.8%
Cc1cc([N+](=O)[O-])nn1CC(=O)Nc1cccc2nonc12,-6.9%,-8.7%,-73.4*,-1.1%,.,-24.1%
C[N+]1(CC(=O)c2ccc(O)c(O)c2)CCOCC1,.,-18.2%,.,.,.,.
CCC(=O)Nc1cccc(C(=O)/C=C/c2ccc(F)cc2)c1,-24.7%,-4.2%,0.5,?,3.9%,-29.4%
COc1ccc(N2CCN(Cc3cccn3-c3nnc(N4CCN(C5CCCCC5)CC4)s3)CC2)cc1,.,0.8%,.,-9.4%,.,.
CC(=O)Nc1ccc(Nc2nc3ccc(C)cc3n3nnnc23)cc1,.,7.5%,.,-1.6%,.,.
CCN(c1ccccc1)S(=O)(=O)c1nnc(NC(=O)C(C)Oc2ccccc2)s1 (configuration not stated),.,0.7%,.,8.6%,.,.
CCOc1ccc2c(c1)c(=O)c(S(=O)(=O)c1ccc(C)cc1)cn2Cc1ccccc1Cl,.,14.5%,.,-17.9%,.,.
CNc1cc(F)nc(F)n1,9.47µM*,-27.2%,-18.7,-28.7%,4.8%,1.5%
Cc1ccc(NC(=O)c2c(C)nn(-c3ccccc3)c2Cl)cc1,26.7µM*,10.9%,-0.1,-5.8%,-0.4%[46.1 µM],-7.0%
C[C@]12O[C@H](C[C@]1(O)CO)n1c3ccccc3c3c4c(c5c6ccccc6n2c5c31)CNC4=O,.,.,.,-7.3%,.,.
C=C1C=C(C(F)F)n2ncc(C(=O)N3CCN(c4ccccc4)CC3)c2N1,.,-1.1%,.,.,.,.
CCN1CCN(C(c2cccc(OC)c2OC)c2nnnn2Cc2ccco2)CC1 (configuration not stated),26.7µM*,0.3%,-26.5,-5.7%,-0.7%,-20.1%
COc1cc2[nH]c(=O)n(CCCCCC(=O)N3CCN(c4ccc(Cl)cc4)CC3)c(=O)c2cc1OC,.,-11.2%,.,12.9%,.,.
O=C(Nc1ccc(F)c(Cl)c1)Nc1ccc(Cl)cn1,15µM*,?,-9.8,?,0.6%,12.8%
CCCNC(=O)c1cc2n(n1)CCCN(Cc1ccc(F)cc1)C2=O,.,-10.8%,.,9.2%,.,.
O=c1[nH]c2ccc(S(=O)(=O)N3CCN(Cc4ccccc4)CC3)cc2[nH]c1=O,-2.0%,4.5%,.,12.4%,8.5%,4.4%
O=C(NC1CCCCC1)Oc1cccc2ccccc12,23.8µM*,-1.3%,-4.2,-16.7%,1.1%,1.0%
COc1ccc(C2/C=C\CN(CC3CCCCC3)C(Cc3ccccc3)C(=O)N2Cc2ccc(F)cc2)cc1 (configuration not stated),.,5.3%,.,-20.5%,.,.
O=C(NC1CC1)c1ccc(Cn2c(SCc3cccc(F)c3)nc3cccnc32)cc1,.,11.7%,.,0.7%,.,.
O=C1C(=Cc2cccc(Cl)c2)CCc2ccccc21,0.4%,.,19.8,.,.,-6.0%
CCOC(=O)c1scc(-c2ccc(C)cc2)c1S(=O)(=O)N1CCN(c2ccccc2)CC1,.,5.4%,.,8.4%,.,.
Cc1ccc(S(=O)(=O)N2[C@@H](c3ccc(Cl)cc3)C(C(=O)O)=CC[C@H]2c2cccc(Cl)c2)cc1,23.8µM*,-15.4%,1.8,-16.8%,0.3%,5.6%
SMILES,PLK1 PBD inh,FEN1 inhibitor,PI5P4K alpha inh,VDR inhibitor,TCR activator,WRN inhibitor
CC1(C)CC2CN(C(=O)Cc3ccccc3)C(C)(C2)C1 (configuration not stated),21.2µM*,2.0%,-11.9,-10.4%,0.2%,8.0%
CN1C(C(=O)Nc2ccccn2)C(=O)c2sc(Cl)cc2S1(=O)=O (configuration not stated),.,.,.,-7.6%,.,.
CC(=O)NCCNc1ncnc2ccc(-c3ccccc3C)cc12,.,.,.,44.7µM*,.,.
Cc1cc(/C=C2\SC(=S)NC2=O)c(C)n1-c1ccccc1,?,-7.7%,-82.6*,7.3%,2.9%,-29.5%
COC(=O)c1cc(OC)c(OC)cc1NC(=S)Nc1cc(Cl)ccc1OC,?,-11.3%,0.6,-6.5%,-5.2%[46.1 µM],-16.0%
CC(=O)Oc1cccc2c1C(=O)c1c(OC(C)=O)cc(C(=O)O)cc1C2=O,?,146.6%,-76.3*,?,1.9%,77.5%
COc1ccc(CCN2CCC[C@H](CN3CCc4cc(OC)c(OC)cc4CC3=O)C2)cc1OC,.,.,.,1.4%,.,.
CC(=O)N1c2nc(C(C)C)nn2C2(CCCCC2)[C@@H]2CCCC[C@@H]21,.,-0.9%,.,1.8%,.,.
Cc1cccc(NC(=O)CCS(=O)(=O)c2cc3c(cc2Cl)NC(=O)CO3)c1,11.9µM*,-1.7%,-18.0,?,-22.0%,3.2%
O=C(Cn1cc(COc2ccccc2C(F)(F)F)nn1)c1ccc(O)cc1,21.2µM*,-11.2%,-26.0,?,2.9%,8.9%
CCc1ccc2oc(C(=O)Nc3cccc(C(F)(F)F)c3)cc(=O)c2c1,.,-3.7%,.,15.0%,.,.
CCN(CC(=O)NCc1ccc(F)cc1)C(=O)/C=C/c1cccs1,26.7µM*,-4.6%,-18.2,10.7%,-0.3%,-0.4%
COc1ccc(S(=O)(=O)N(CC(=O)NCCSc2ccccc2)c2ccc(C)cc2)cc1,.,-5.8%,.,7.9%,.,.
Cc1cccc(N2CCN(C(=O)c3cccn3-c3nnc(N4CCCCC4)s3)CC2)c1C,.,-14.7%,.,-1.0%,.,.
c1ccc2[nH]c(NCCCc3cnc[nH]3)nc2c1,.,.,.,0.5%,.,.
CCOc1ccc2nc(SCC(=O)Nc3ccc(S(=O)(=O)N4CCCC4)cc3)c(C)cc2c1,3.2%,39.8µM*,-0.3,53.5%,10.4%,-3.9%

# Source: PubChem (National Center for Advancing Translational Sciences (NCATS))
